# Experimental data as given in PubChem BioAssay (Tox21).
# A number with no mark means an inactive call. Inconclusive results are not listed. A call without a number means that no potency is given here. Active and inactive are the calls of the source. Unless noted, calls follow the shape of the dose curve; as a rule, active = well fitted curve in the direction sought with a large enough effect in the repeat runs; inconclusive = weak or mixed curves; inactive = no such curve, though single readings can be large; an effect the other way counts as inactive or inconclusive.
# Experiments:
# [1] = qHTS assay to identify small molecule agonists of the sonic hedgehog signaling (Shh) pathway (AID 1259368; calls by dose curve;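 also: NIH/3T3-derived 3T3Gli1-Luc cells carrying a stable Gli1-driven firefly luciferase reporter; series mostly up to about 92 µM; nearly all actives have a fitted effect of over 15% in size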)
# Summary of the method: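 Luminescent signal was taken as a measure of Gli1-controlled luciferase expression in stably transfected NIH/3T3-derived cells that had been treated for 24 hr with compounds delivered in DMSO.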
# [2] = qHTS assay to identify small molecule agonists of the androgen receptor (AR) signaling pathway in the presence of an antagonist - cell viability counter screen (AID 1259379);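 also: MDA-kb2 human breast cancer cells carrying an MMTV luciferase reporter; series mostly up to about 92 µM; nearly all actives have a fitted effect of over 25% in size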
# Summary of the method: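 In MDA-kb2 cells (human breast carcinoma, MMTV-luciferase), compounds at 15 concentrations plus 3.0uM nilutamide; 16 hr, 37C, 0% CO2; CellTiter-Fluor fluorescence read for viability.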
# [3] = qHTS assay to identify small molecule agonists of the estrogen receptor beta (ER-beta) signaling pathway - cell viability counter screen (AID 1259380); also: nearly all actives have a fitted effect of over 30% in size
# Summary of the method: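 Viability of ER-beta-UAS-bla HEK293T cells was determined by CellTiter-Glo luminescence following 16 hr treatment with test compounds at 37C.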
# [4] = qHTS assay to identify small molecule agonists or antagonists of the thyroid stimulating hormone receptor (TSHR) signaling pathway - wild type cell line counter screen (AID 1259384; calls by dose curve)
# Summary of the method: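 Wild-type HEK293 cells were plated 18 h at 37 C/5% CO2, pin-dosed with compound plus Ro20-1724 medium, held 30 min at room temperature, then given cAMP-d2 and anti-cAMP-cryptate; fluorescence was read after 1 h. Fifteen concentrations, triplicate.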
# [5] = target: Thyrotropin receptor (Homo sapiens) (UniProt P16473); experiment: qHTS assay to identify small molecule antagonists of the thyroid stimulating hormone receptor (TSHR) signaling pathway (AID 1259385; calls by dose curve; also: nearly all actives have a fitted effect of over 20% in size)
# Sequence of Thyrotropin receptor (Homo sapiens) (P16473 whole entry, looked up): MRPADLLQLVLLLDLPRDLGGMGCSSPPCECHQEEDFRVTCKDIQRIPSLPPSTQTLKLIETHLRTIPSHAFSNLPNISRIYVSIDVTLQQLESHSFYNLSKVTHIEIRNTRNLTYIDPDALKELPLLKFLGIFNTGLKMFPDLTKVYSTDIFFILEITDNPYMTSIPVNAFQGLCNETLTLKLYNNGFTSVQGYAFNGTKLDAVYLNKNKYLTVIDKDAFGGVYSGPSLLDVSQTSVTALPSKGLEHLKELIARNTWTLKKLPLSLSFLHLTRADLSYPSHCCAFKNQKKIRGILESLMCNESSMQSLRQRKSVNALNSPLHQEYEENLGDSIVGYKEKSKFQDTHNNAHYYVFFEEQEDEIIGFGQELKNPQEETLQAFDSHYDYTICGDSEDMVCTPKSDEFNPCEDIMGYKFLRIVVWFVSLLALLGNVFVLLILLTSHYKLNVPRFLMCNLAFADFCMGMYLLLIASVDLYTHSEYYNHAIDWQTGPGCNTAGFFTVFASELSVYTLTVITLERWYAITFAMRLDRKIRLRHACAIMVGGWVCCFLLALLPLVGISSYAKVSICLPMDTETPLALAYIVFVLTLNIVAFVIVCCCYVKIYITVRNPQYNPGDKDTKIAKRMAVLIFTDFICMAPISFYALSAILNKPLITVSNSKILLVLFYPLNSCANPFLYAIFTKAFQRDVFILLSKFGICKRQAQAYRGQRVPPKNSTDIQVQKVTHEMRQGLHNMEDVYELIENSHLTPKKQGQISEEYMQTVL
# Summary of the method: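 TSHR-HEK293 cells were plated and held 18 h at 37C/5% CO2, then given compound plus Ro20-1724 and stimulated with TSH at 1.5 ng/mL final. After 30 min at room temperature, cAMP was detected with cAMP-d2/anti-cAMP-cryptate (1 h) by fluorescence.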
# [6] = target: Progesterone receptor (Homo sapiens) (UniProt P06401); experiment: qHTS assay to identify small molecule agonists of the progesterone receptor (PR) signaling pathway (AID 1346784; calls by dose curve; also: nearly all actives have a fitted effect of over 30% in size)
# Sequence of Progesterone receptor (Homo sapiens) (P06401 whole entry, looked up): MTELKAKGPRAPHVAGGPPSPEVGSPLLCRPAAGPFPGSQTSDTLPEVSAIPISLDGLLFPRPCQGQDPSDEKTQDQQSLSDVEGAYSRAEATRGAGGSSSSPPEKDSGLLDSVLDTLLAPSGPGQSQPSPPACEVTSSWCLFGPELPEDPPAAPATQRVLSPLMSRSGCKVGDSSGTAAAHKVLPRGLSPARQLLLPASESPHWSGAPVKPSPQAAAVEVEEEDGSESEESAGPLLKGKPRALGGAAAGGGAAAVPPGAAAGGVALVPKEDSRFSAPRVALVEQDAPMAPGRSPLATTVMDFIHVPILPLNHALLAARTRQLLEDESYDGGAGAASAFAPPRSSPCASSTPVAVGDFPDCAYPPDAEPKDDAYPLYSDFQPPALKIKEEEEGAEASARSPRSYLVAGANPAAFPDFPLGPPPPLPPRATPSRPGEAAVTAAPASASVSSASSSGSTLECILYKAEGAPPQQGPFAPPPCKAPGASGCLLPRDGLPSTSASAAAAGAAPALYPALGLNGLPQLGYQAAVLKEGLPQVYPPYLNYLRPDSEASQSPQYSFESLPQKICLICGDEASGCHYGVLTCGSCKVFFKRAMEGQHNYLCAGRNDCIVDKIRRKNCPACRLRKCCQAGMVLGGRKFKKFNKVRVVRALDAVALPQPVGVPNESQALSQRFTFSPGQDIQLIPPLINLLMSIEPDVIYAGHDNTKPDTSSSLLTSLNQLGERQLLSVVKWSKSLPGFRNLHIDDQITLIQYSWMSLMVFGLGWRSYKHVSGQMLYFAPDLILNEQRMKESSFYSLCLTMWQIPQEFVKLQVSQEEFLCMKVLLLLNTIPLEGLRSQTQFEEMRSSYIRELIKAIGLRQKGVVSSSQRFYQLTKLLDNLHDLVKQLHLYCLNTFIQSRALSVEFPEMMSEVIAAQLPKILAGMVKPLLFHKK
# Summary of the method: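 HEK 293T PR-UAS-bla reporter cells, 2% charcoal-stripped FBS; 6 hr settle at 37C/5% CO2, compound (DMSO) 16 hr, LiveBLAzer B/G FRET substrate 2 hr RT, fluorescence intensity read.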
# [7] = target: Progesterone receptor (Homo sapiens) (UniProt P06401); experiment: qHTS assay to identify small molecule antagonists of the progesterone receptor (PR) signaling pathway (AID 1346795; active = well fitted inhibition curve with a large enough effect in the signal ratio in the repeat runs, not every such curve was filed as active; the % refers to the signal ratio)
# Summary of the method: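 Beta-lactamase reporter, HEK293T PR-UAS-bla line; 2% charcoal-stripped FBS; 6 hr pre-incubation, 37C/5% CO2. Compound + R5020 1 nM final, 16 hr. LiveBLAzer B/G FRET substrate, 2 hr RT; fluorescence intensity read.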
# [8] = qHTS assay to identify small molecule antagonists of the progesterone receptor (PR) signaling pathway - cell viability counter screen (AID 1346798); also: nearly all actives have a fitted effect of over 50% in size; also: potency is read from the fitted curve at half-maximal effect
# Summary of the method: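 Luminescence readout (CellTiter-Glo, 30 min, RT) of viability in PR-UAS-bla HEK293T cells exposed to compound and R5020 agonist for 16 hr at 37C, 5% CO2; run in the same wells as the beta-lactamase reporter read.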
# [9] = qHTS assay to identify small molecule agonists of the progesterone receptor (PR) signaling pathway - cell viability counter screen (AID 1346799; calls by dose curve; also: nearly all actives have a fitted effect of over 45% in size)
# Summary of the method: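 HEK293T PR-UAS-bla, 3,000 cells/well, 2% charcoal-stripped FBS; 6 h settle, compound 16 h at 37C/5% CO2; LiveBLAzer 2 h RT, then CellTiter-Glo 30 min RT, luminescence read.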
# [10] = qHTS assay to identify small molecule antagonists of the TGF-beta/Smad signaling pathway - cell viability counter screen (AID 1346824); also: nearly all actives have a fitted effect of over 50% in size
# Summary of the method: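 SBE-bla HEK 293T cells were plated overnight at 37 C, then given compounds in DMSO plus TGF-beta1 (added as 0.25 ng/mL solution) for 5 hr. After the bla read, CellTiter-Glo was added to the same wells and luminescence read after 30 min at room temperature.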
# [11] = qHTS assay to identify small molecule agonists of the TGF-beta/Smad signaling pathway - cell viability counter screen (AID 1346829); also: top concentration of the series differs between compounds; nearly all actives have a fitted effect of over 45% in size
# Summary of the method: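 Same-well cytotoxicity: CellTiter-Glo added after the 2 hr room-temperature beta-lactamase substrate step, luminescence measured 30 min later; cells had 5 hr of compound at 37 C.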
# [12] = qHTS assay to identify small molecule agonists of the TGF-beta/Smad signaling pathway (AID 1346859; active = well fitted activation curve with a large enough effect in the signal ratio in the repeat runs, not every such curve was filed as active; the % refers to the signal ratio; also: series mostly up to about 77 µM)
# Summary of the method: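 Read-out: fluorescence at 460 and 530 nm (405 nm excitation) after a 2 hr room-temperature incubation with beta-lactamase FRET substrate. SBE-bla HEK 293T cells had been treated with test compounds for 5 hr at 37 C.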
# [13] = qHTS assay to identify small molecule antagonists of the estrogen receptor beta (ER-beta) signaling pathway - cell viability counter screen (AID 1259382); also: series mostly up to about 92 µM; nearly all actives have a fitted effect of over 55% in size
# Summary of the method: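 Tox21 10K library tested in qHTS format on ER-beta-bla HEK293T cells stimulated with 1nM E2; 16 hr treatment at 37C. Same-well CellTiter-Glo luminescence served as the cell viability measure.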
# [14] = qHTS assay to identify small molecule agonists of the estrogen receptor alpha (ER-alpha) signaling pathway in the presence of an antagonist - cell viability counter screen (AID 1259386);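 also: series mostly up to about 92 µM; cells exposed to compounds for 22 h at 37 °C before the viability read; nearly all actives have a fitted effect of over 30% in size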
# Summary of the method: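 Fluorescent CellTiter-Fluor viability signal from VM7Luc4E2 cells, with the reagent added during the final hour of a 22hr compound exposure at 37C in the presence of 10.0nM ICI-182,780.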
# [15] = target: Thyrotropin-releasing hormone receptor (Homo sapiens) (UniProt P34981); experiment: qHTS assay to identify small molecule antagonists of the thyrotropin-releasing hormone receptor (TRHR) signaling pathway (AID 1346877; active = well fitted inhibition curve with a large enough effect in the repeat runs, not every such curve was filed as active; also: series mostly up to about 51 µM)
# Sequence of Thyrotropin-releasing hormone receptor (Homo sapiens) (P34981 whole entry, looked up): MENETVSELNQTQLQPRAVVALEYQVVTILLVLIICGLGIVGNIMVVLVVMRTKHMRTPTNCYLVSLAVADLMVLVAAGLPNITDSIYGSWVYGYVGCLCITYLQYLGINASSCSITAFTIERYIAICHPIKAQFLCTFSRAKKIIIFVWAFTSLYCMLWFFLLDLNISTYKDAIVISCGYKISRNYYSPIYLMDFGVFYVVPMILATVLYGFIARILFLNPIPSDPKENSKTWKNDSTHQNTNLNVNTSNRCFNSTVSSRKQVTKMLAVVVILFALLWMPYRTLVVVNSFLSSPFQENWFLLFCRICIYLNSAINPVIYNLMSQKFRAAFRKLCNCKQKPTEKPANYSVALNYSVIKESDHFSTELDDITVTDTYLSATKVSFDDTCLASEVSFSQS
# Summary of the method: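 In this cell-based calcium flux format, HEK293 cells expressing TRHR received test compound for 5 min before the agonist TRH (1 nM final). Dye loading lasted 2 h at 37 °C.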
# [16] = target: Estrogen receptor beta (Homo sapiens) (UniProt Q92731); experiment: qHTS assay to identify small molecule antagonists of the estrogen receptor beta (ER-beta) signaling pathway (AID 1259378; active = well fitted inhibition curve with a large enough effect in the signal ratio in the repeat runs, not every such curve was filed as active; the % refers to the signal ratio)
# Sequence of Estrogen receptor beta (Homo sapiens) (Q92731 whole entry, looked up): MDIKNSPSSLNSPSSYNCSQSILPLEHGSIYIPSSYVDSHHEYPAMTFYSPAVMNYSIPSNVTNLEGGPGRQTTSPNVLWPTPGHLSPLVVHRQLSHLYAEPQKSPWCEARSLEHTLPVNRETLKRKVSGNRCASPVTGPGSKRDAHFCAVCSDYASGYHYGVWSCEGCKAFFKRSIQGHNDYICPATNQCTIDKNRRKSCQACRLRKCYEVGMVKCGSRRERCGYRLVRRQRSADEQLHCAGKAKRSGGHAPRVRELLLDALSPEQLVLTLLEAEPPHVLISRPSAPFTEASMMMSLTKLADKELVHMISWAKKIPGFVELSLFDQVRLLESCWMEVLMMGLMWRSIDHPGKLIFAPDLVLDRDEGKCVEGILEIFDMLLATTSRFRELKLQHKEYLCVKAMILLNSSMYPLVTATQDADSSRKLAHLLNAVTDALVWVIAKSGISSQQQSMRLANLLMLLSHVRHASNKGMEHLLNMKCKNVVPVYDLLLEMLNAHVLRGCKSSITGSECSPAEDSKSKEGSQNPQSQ
# Summary of the method: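 ER-beta-UAS-bla HEK293T (GripTite) cells in 2% charcoal-stripped FBS medium were preincubated 6 hr at 37C, dosed with compound, then stimulated with 1 nM E2 (final) for 16 hr; beta-lactamase reporter read by B/G FRET fluorescence after 2 hr substrate loading.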
# [17] = target: Androgen receptor (Homo sapiens) (UniProt P10275); experiment: qHTS assay to identify small molecule agonists of the androgen receptor (AR) signaling pathway in the presence of an antagonist (AID 1259381; calls by dose curve; also: nearly all actives have a fitted effect of over 15% in size)
# Sequence of Androgen receptor (Homo sapiens) (P10275 whole entry, looked up): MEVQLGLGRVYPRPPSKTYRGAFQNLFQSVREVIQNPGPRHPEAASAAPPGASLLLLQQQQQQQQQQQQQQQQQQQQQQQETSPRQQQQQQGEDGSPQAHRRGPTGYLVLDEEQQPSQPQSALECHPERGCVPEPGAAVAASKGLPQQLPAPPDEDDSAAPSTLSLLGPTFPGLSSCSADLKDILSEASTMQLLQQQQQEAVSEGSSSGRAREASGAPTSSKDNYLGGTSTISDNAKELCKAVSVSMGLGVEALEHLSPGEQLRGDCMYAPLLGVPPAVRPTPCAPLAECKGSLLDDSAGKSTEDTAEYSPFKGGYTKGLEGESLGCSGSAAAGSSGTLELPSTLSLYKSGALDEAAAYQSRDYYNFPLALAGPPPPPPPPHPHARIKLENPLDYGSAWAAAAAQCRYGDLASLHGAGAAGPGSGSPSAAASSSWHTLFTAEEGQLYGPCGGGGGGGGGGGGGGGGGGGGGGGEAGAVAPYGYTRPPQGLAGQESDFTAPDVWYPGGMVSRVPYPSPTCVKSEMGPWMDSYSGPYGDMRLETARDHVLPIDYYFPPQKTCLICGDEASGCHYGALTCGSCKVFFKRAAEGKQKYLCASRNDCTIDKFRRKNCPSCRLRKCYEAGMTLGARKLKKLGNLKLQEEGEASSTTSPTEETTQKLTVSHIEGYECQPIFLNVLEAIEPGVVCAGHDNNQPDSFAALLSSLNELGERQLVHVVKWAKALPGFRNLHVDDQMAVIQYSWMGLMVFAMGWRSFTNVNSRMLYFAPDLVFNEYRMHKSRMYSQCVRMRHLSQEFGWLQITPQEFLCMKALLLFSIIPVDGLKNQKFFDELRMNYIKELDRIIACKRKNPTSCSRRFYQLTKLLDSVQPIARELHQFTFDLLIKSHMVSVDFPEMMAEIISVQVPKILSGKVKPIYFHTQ
# Summary of the method: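 Here, 15-concentration compound series were pin-transferred onto MDA-kb2 MMTV-luciferase cells already dosed with nilutamide (3.0uM final). After 16hr at 37C, ONE-Glo was added and luminescence read 30min later at room temperature.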
# [18] = target: Estrogen receptor (Homo sapiens) (UniProt P03372); experiment: qHTS assay to identify small molecule agonists of the estrogen receptor alpha (ER-alpha) signaling pathway in the presence of an antagonist (AID 1259383; calls by dose curve; also: top concentration of the series differs between compounds; nearly all actives have a fitted effect of over 15% in size)
# Sequence of Estrogen receptor (Homo sapiens) (P03372 whole entry, looked up): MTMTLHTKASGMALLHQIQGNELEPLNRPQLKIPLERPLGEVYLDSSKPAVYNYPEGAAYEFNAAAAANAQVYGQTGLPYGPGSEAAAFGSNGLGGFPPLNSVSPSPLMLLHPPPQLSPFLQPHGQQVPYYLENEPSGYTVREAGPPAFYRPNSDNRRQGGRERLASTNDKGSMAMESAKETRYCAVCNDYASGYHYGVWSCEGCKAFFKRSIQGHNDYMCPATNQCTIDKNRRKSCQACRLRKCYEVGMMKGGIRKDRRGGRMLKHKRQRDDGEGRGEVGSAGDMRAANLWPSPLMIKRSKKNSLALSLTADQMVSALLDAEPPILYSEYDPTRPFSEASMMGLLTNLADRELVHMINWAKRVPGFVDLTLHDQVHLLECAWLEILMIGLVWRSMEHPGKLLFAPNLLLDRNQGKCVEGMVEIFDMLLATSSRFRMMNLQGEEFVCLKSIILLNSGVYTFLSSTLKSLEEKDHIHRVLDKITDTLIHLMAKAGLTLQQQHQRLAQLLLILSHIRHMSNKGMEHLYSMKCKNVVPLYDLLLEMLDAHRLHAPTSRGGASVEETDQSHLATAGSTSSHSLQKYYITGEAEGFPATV
# Summary of the method: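 In VM7Luc4E2 cells, 4,000 per well, compounds at 15 concentrations were co-incubated 22hr at 37C with 10.0nM final ICI-182,780. Luminescence from the stably transfected 4×ERE-luciferase reporter was recorded 30min after ONE-Glo addition.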
# [19] = target: Estrogen receptor beta (Homo sapiens) (UniProt Q92731); experiment: qHTS assay to identify small molecule agonists of the estrogen receptor beta (ER-beta) signaling pathway (AID 1259377; active = well fitted activation curve with a large enough effect in the signal ratio in the repeat runs, not every such curve was filed as active; the % refers to the signal ratio)
# Summary of the method: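 Beta-lactamase reporter readout: fluorescence of LiveBLAzer B/G FRET substrate after 2 h at room temperature, following 16 h compound treatment of ER-beta-UAS-bla HEK293T cells at 37C in 2% charcoal-stripped FBS medium.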
# [20] = qHTS assay to identify small molecule antagonists of the sonic hedgehog signaling (Shh) pathway (AID 1259369; calls by dose curve; also: nearly all actives have a fitted effect of over 45% in size)
# Summary of the method: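 Screening used 3T3Gli1-Luc cells at 2,000 per well, compounds delivered in DMSO, and conditioned medium as agonist stimulus; plates incubated 24hr at 37 C and 5% CO2 before a 30min luciferase step.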
Compound,Potency [1],Potency [2],Potency [3],outcome [4],Potency [5],Potency [6],Potency [7],Potency [8],Potency [9],outcome [10],outcome [11],outcome [12],Potency [13],outcome [14],outcome [15],Potency [16],Potency [17],Potency [18],outcome [19],Potency [20]
COC(C(=O)O)c1ccccc1 (centres undefined),inactive,inactive,inactive,inactive,inactive,inactive,inactive,inactive,inactive,inactive,inactive,inactive,–,–,–,–,–,–,–,–
CCn1c(=O)c2c(nc(/C=C/c3ccc(OC)c(OC)c3)n2C)n(CC)c1=O,inactive,inactive,–,inactive,–,inactive,–,–,–,inactive,inactive,inactive,inactive,inactive,inactive,–,–,–,–,–
COc1cc(CCC(C)=O)ccc1O,inactive,inactive,inactive,inactive,inactive,inactive,inactive,–,–,inactive,inactive,inactive,inactive,inactive,–,inactive,inactive,–,–,–
Cc1ccc(Nc2ccc(O)c3c2C(=O)c2ccccc2C3=O)cc1,inactive,–,inactive,–,–,inactive,–,inactive,–,inactive,inactive,inactive,inactive,inactive,inactive,–,–,inactive,–,–
CCCCCCCCC=O,inactive,inactive,inactive,inactive,inactive,–,inactive,inactive,–,–,inactive,–,–,inactive,–,–,–,–,inactive,–
C=CCSCC1Nc2cc(Cl)c(S(N)(=O)=O)cc2S(=O)(=O)N1 (centres undefined),inactive,inactive,inactive,inactive,inactive,inactive,inactive,inactive,inactive,inactive,inactive,inactive,inactive,inactive,inactive,–,–,–,–,–
C1C2OC2C2C1C1CC2C2OC12 (centres undefined),inactive,inactive,inactive,–,–,inactive,inactive,inactive,inactive,inactive,inactive,inactive,–,inactive,inactive,–,–,–,–,–
O=C1CC2(CCCC2)CC(=O)N1,–,inactive,inactive,inactive,inactive,inactive,–,inactive,–,inactive,inactive,inactive,inactive,inactive,inactive,inactive,inactive,inactive,inactive,inactive
C1COCCO1,inactive,inactive,inactive,–,–,inactive,inactive,inactive,inactive,inactive,inactive,inactive,inactive,inactive,inactive,–,inactive,inactive,–,–
CC(C)(O)c1ccccc1,–,inactive,inactive,–,–,–,inactive,52.2 µM (active),–,inactive,inactive,inactive,inactive,inactive,inactive,inactive,–,inactive,inactive,inactive
COC(=O)C1=C(C)NC(C)=C(C(=O)OCC(C)=O)C1c1ccccc1[N+](=O)[O-] (centres undefined),inactive,inactive,inactive,inactive,inactive,inactive,inactive,inactive,–,inactive,inactive,inactive,inactive,inactive,inactive,–,–,inactive,–,–
CC(CCO)CCCC(C)(C)O (centres undefined),inactive,inactive,inactive,–,–,inactive,inactive,inactive,inactive,inactive,inactive,inactive,inactive,inactive,inactive,–,–,–,inactive,–
Cc1onc(-c2ccccc2)c1-c1ccc(S(N)(=O)=O)cc1,inactive,inactive,inactive,inactive,inactive,inactive,–,–,–,inactive,inactive,inactive,inactive,inactive,inactive,–,–,–,inactive,–
CC(=O)O[C@H](CC(=O)[O-])C[N+](C)(C)C,inactive,inactive,inactive,inactive,inactive,–,inactive,inactive,inactive,inactive,inactive,inactive,inactive,inactive,inactive,–,–,inactive,–,–
CN(C)CCn1nnnc1SCC1=C(C(=O)O)N2C(=O)[C@@H](NC(=O)Cc3csc(N)n3)[C@H]2SC1,inactive,inactive,inactive,inactive,inactive,inactive,inactive,inactive,inactive,inactive,inactive,inactive,inactive,inactive,inactive,–,inactive,–,–,–
CCc1cc(S(=O)(=O)O)c2cc(C(C)C)cccc1-2,–,inactive,inactive,inactive,inactive,inactive,inactive,inactive,inactive,inactive,inactive,inactive,inactive,inactive,inactive,inactive,–,inactive,inactive,inactive
NC(CS)C(=O)O (centres undefined),inactive,inactive,inactive,inactive,inactive,inactive,inactive,inactive,inactive,inactive,–,inactive,–,inactive,–,–,–,–,–,–
Cc1ccccc1Br,inactive,inactive,inactive,inactive,inactive,inactive,inactive,inactive,inactive,inactive,inactive,inactive,inactive,inactive,inactive,–,–,–,inactive,–
